Only some compounds are listed: those with a hit (about 2.9% of all), similar ones and a draw of the others.
PAFAH2 inh: PAFAH2 (human) inhibition | Q99487 | AID 492956 | recombinant PAFAH2, FP-rhodamine activity probe, fluorescence polarization | actives 0.99% (n = 340,000) | inhibition, % at 3.39 µM;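 active = inhibition above the mean over all tested compounds plus 3 SD, cut at about 30% in these data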;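 also: inhibitors block probe labeling of enzyme so polarization drops; 0% = enzyme with DMSO and 100% = wells lacking PAFAH2 protein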
PAFAH1B2 inh: blocks human PAF acetylhydrolase 1b catalytic subunit 2; P68402; recombinant PAFAH1B2, FP-rhodamine activity probe, fluorescence polarization; inhibition, % at 3.39 µM; actives 1.2% (n = 340,000);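 active = inhibition above the mean of all tested compounds plus 3 SD, cut at about 24% in these data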;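 also: 0% = enzyme with DMSO and 100% = wells lacking PAFAH1B2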
Target sequence (P68402 whole entry, looked up): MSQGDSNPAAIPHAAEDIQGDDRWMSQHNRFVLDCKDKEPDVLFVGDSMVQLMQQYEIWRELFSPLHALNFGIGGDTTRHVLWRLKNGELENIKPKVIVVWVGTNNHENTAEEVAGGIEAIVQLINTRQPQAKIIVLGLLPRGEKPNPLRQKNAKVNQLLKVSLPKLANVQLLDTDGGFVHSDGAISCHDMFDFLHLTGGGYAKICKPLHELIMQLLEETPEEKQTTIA
PME-1 inh: PME-1 (human) inhibition. AID 2130. inhibition, % at 5.9 µM. Q9Y570. recombinant PME-1, FP-Rh probe fluorescence polarization. actives 0.53% (n = 320,000);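 active = inhibition above the campaign mean of all compounds plus 3 SD, cut at about 26% in these data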;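 also: competitive labeling of PME-1 active site by serine hydrolase directed probe; 0% = PME-1 with DMSO and 100% = wells lacking PME-1 enzyme; inhibitors block probe labeling so polarization falls and inhibition rises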
PAFAH1B3 inh: blocks human PAF acetylhydrolase 1B catalytic subunit 3 | Q15102 | recombinant PAFAH1B3, FP-rhodamine probe, fluorescence polarization | inhibition, % at 3.39 µM | actives 0.28% (n = 340,000);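 active = inhibition above the screen-wide average of all tested compounds plus 3 SD, cut at about 25% in these data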;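 also: 0% = enzyme with DMSO only and 100% = wells lacking PAFAH1B3 protein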
pPAFAH FP inh: pPAFAH (human) enzyme inhibition | Q13093 | AID 463082 | inhibition, % at 3.39 µM | actives 1.5% (n = 330,000) | recombinant pPAFAH, FP-rhodamine probe fluorescence polarization;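 active = inhibition above the mean inhibition across the screen plus 3 SD, cut at about 25% in these data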;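 also: inhibitors block binding of the rhodamine activity-based probe so polarization drops; 0% = enzyme with DMSO and 100% = wells lacking pPAFAH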
Target sequence (Q13093 whole entry, looked up): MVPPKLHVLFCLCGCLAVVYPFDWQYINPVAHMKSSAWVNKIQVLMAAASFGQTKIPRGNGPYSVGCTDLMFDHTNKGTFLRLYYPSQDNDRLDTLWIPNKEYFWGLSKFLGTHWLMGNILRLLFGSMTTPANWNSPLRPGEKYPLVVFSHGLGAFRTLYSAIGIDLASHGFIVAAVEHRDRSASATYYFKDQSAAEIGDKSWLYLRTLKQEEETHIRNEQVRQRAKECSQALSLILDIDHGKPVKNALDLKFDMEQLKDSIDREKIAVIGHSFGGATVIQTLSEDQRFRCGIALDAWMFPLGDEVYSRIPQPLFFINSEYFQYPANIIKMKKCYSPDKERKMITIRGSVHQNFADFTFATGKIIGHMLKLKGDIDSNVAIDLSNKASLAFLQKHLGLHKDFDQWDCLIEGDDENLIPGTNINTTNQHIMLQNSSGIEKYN
Fam108B inh: counter-screen for RBBP9 inhibitors: inhibitors of mouse Fam108B; recombinant Fam108B, FP-Rh probe fluorescence polarization; inhibition, % at 9.51 µM; actives 0.33% (n = 300,000); AID 1947;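 active = inhibition above the screen mean inhibition plus 3 SD, computed separately per campaign, cut at about 18% in these data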;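 also: inhibitors lower polarization as less probe binds the enzyme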
Fam108b inh conf: confirmation of mouse Fam108b serine hydrolase inhibitors. shares compounds with Fam108B inh. recombinant Fam108b, FP-Rh probe fluorescence polarization. inhibition, % at 9.51 µM. actives 44% (n = 930). AID 1978;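 active = inhibition above a limit from the primary screen, the mean over all compounds plus 3 SD, cut at about 19% in these data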;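 also: 0% = median of active Fam108b wells and 100% = catalytically dead S170A mutant; inhibitors free the probe so polarization falls as inhibition rises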
Fam108b ABPP HTS: inhibits mouse Fam108b in gel-based ABPP; recombinant Fam108b, fluorophosphonate probe; actives 44% (n = 260); shares compounds with Fam108B inh; inhibition, % at 20 µM; in the data active = inhibition above about 40%
An asterisk follows results filed as active; · = not tested or not shown.

SMILES	PAFAH2 inh	PAFAH1B2 inh	PME-1 inh	PAFAH1B3 inh	pPAFAH FP inh	Fam108B inh	Fam108b inh conf	others
CC(C)c1ccc(N2C(=O)CC(Sc3ncn[nH]3)C2=O)cc1 (stereo not given)	-8.1	16.7	-6.5	-0.3	2.9	-3.4	·
O=C(N/N=C\c1c(O)ccc2ccccc12)c1ccc(O)cc1	-14.0	20.7	19.3	41.3*	25.9*	23.2*	-1.0
CC(=O)NC(=S)Nc1ccc(NC(=S)NC(=O)/C=C/c2ccco2)cc1	-20.6	-7.0	-5.9	-9.7	-3.2	-6.5	·
NNc1nc2c(-c3ccc(F)cc3)nnn2c2ccccc12	-0.5	-0.9	5.2	6.0	-3.3	25.7*	9.3
COc1ccc(OC)c(-c2csc(NC(=O)CSc3ccc([N+](=O)[O-])cc3)n2)c1	3.4	3.0	10.3	-0.9	7.1	21.1*	14.4
COc1ccccc1NS(=O)(=O)c1ccc(C)c(C(=O)NCC(c2cccs2)N2CCOCC2)c1 (stereo not given)	-4.3	6.0	·	4.9	·	·	·
Cc1c(Cl)cccc1NC(=O)CSc1sc2c(O)cc(=O)[nH]c2c1C#N	-1.3	7.7	-5.5	4.1	19.8	-2.0	·
COc1ccc(OC)c2sc(NC(=O)C(C)C)nc12	0.9	7.6	1.9	9.7	6.3	1.7	·
O=c1oc(-c2ccccc2Cl)nc2ccsc12	3.4	0.3	2.1	0.6	2.3	34.0*	32.1*	Fam108b ABPP HTS=85.0*
COc1ccc(-n2cc(-c3ccccc3)c3c(N4CCN(CCO)CC4)ncnc32)cc1	-0.8	-1.4	4.8	-1.4	22.7	7.2	·
O=[N+]([O-])c1ccc(NC(=S)N2CCN(S(=O)(=O)c3ccccc3)CC2)cc1	1.4	-6.1	·	4.9	·	·	·
Cc1cc(NC(=O)c2ccc(Cl)cc2)c(C)cc1O	-2.0	3.6	-3.1	7.3	4.0	-1.2	·
Cc1ccsc1C=Nc1ccc(O)cc1	8.3	6.4	55.4*	21.6	22.3	41.7*	3.7
O=C(CCC(NC(=O)OCc1ccccc1)C(=O)OCc1ccccc1)NCC(=O)OCc1ccccc1 (stereo not given)	0.2	2.0	0.0	1.1	23.0	-4.0	·
CCN(c1ccccc1)S(=O)(=O)c1ccc(Cl)c(NC(=O)COC(=O)c2cc(O)c3ccccc3c2O)c1	·	·	39.8*	·	19.8	19.6*	47.8*
CC1CCN(S(=O)(=O)c2ccc(NC(=O)Cc3cccs3)cc2)CC1	2.3	31.0*	-2.0	-0.6	13.1	0.1	·
CCOc1cccc(/C=N/NC(=O)c2cc(-c3cccn3C)n[nH]2)c1O	9.0	7.9	-1.8	-2.1	7.4	22.1*	8.9
O=[N+]([O-])c1cc(Cl)cc(C=NNC(=S)Nc2cc(S(=O)(=O)N3CCOCC3)ccc2Cl)c1O	·	·	·	·	·	·	·	Fam108b ABPP HTS=0.0
CCCCNC(=O)C(c1ccc(OCC(=O)OC)c(C(=O)OC)c1)N(CCOC)C(=O)CCCCCN1C(=O)NC(c2ccc(-c3ccccc3)cc2)C(C(=O)OCc2ccccc2)=C1C (stereo not given)	·	·	-2.8	·	49.3*	-9.1	·
Cc1c(C(N)=O)c(-c2ccccc2)nn1-c1ccccc1	-5.8	-1.5	-0.2	1.3	1.4	-2.0	·
COc1ccc(OC)c(/C=N/NC(=O)c2cc3c(OC)c(OC)ccc3[nH]2)c1	1.2	16.8	31.0*	3.9	23.2	18.8*	16.8
O=C(NN=Cc1cccc([N+](=O)[O-])c1)c1cc(-c2cccnc2)nc2ccccc12	3.6	1.9	·	-2.9	-0.4	·	·
O=C(Nc1cccc(C(F)(F)F)c1)C1(c2ccccc2)CC1	-1.4	13.3	0.6	7.1	1.2	0.2	·
O=C(Nc1cccc(-c2csc(Nc3ccc(Cl)cc3)n2)c1)c1ccccc1	-22.8	8.5	1.3	5.5	18.4	24.1*	19.6*
COc1ccc(-n2cc(-c3ccccc3)c3c(NN4CCOCC4)ncnc32)cc1	5.4	2.2	0.1	2.6	20.5	-4.3	·
SMILES	PAFAH2 inh	PAFAH1B2 inh	PME-1 inh	PAFAH1B3 inh	pPAFAH FP inh	Fam108B inh	Fam108b inh conf	others
O=[N+]([O-])c1cc(N=Nc2ccc3ccccc3c2)ccc1O	14.2	3.6	10.4	9.3	19.0	21.6*	12.8
Cc1[nH]n(C(N)=S)c(=O)c1N=Nc1ccccc1C(F)(F)F	13.6	4.0	1.9	5.0	13.2	24.3*	27.4*
Cc1cnc(C(=O)Nc2ccc(C)c(S(=O)(=O)N3CCCCC3)c2)cn1	0.7	1.6	-2.3	7.1	-3.5	·	·
C/C(=N\NC(=O)c1cccc(Cl)c1)C1C(=O)c2ccccc2C1=O	23.8	12.9	4.0	21.0	19.5	30.9*	34.4*
COc1ccc(O)c(-c2cc(-c3cccc(Br)c3)n[nH]2)c1	-5.2	3.1	42.2*	15.7	12.0	18.3*	-3.0
CCOc1ccc(OCCC(=O)OCC(=O)c2c(N)n(C)c(=O)n(C)c2=O)cc1	1.7	1.3	0.7	0.3	2.5	-0.3	·
CCCCNC(=O)c1cccc(S(=O)(=O)N2CC3(C)CC2CC(C)(C)C3)c1 (stereo not given)	8.2	35.7*	-0.4	0.8	2.0	·	·
O=C(NN=Cc1ccc(O)cc1)c1cccc(NN=Cc2ccc(O)cc2)c1	·	·	·	·	·	·	·	Fam108b ABPP HTS=95.0*
O=C1/C(=C\Nc2ccc(Cl)cc2)CCN1c1ncccn1	2.4	-6.8	1.7	5.3	-2.9	3.5	·
O=c1[nH][nH]cc1C=NCc1cccnc1	-0.1	2.3	-3.9	-0.2	1.6	-2.2	·
COC(=O)CCCC1=CC2=CC(=O)C(C)(OC(=O)c3cccs3)C(=O)C2=CN1CCc1ccccn1 (stereo not given)	0.4	-1.6	2.1	7.9	2.6	4.2	·
COc1ccc(OC)c(/C=C2\S/C(=N/NC(=O)c3ccc4ccccc4c3)NC2=O)c1	25.1	11.6	22.6	13.2	17.6	32.3*	15.1
CCCc1ccc2oc(C(=O)N3CCC[C@H]3CO)c(C)c2c1	-2.3	3.3	-5.1	-1.0	14.1	-0.1	·
COc1cc(OC)c(C(=O)OCC(=O)Nc2cc(C)on2)cc1OC	4.9	-2.9	0.5	4.2	-0.9	1.3	·
O=C(O)c1ccc(NC(=O)c2cccc(C(=O)Nc3ccc(C(=O)O)cc3)n2)cc1	20.3	30.6*	21.6	40.0*	8.1	20.7*	13.3
Cc1[nH]n(-c2ccccc2)c(=O)c1CCO	-2.3	2.1	-7.0	2.7	1.7	5.3	·
O=C(Nc1nc2c(s1)C(=O)CCC2)c1ccccc1	0.1	2.1	1.6	11.7	2.3	-1.9	·
CSc1ccccc1NC(=O)c1ccc(N2CC3CC(C2)c2cccc(=O)n2C3)c(NC(=O)c2ccncc2)c1 (stereo not given)	1.7	0.5	-2.7	1.2	3.4	-0.6	·
N#Cc1c(N2CCCC2)nc(N)c2c(N)nc(N3CCCC3)cc12	59.2*	41.5*	20.6	62.8*	16.0	57.9*	126.0*	Fam108b ABPP HTS=0.0
